Results on 23 compounds are retold here after PubChem BioAssay.

The nature of experiment [1]: viability loss with induced miR-34 in A549 – imaging, A549 dox-inducible miR-34, nuclei and caspase counts, primary screen (AID 1347080;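 active means compounds whose cell count with miR-34 switched on is under 0.7 times the count with it off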). Particulars: A549 miR-34 inducible, Hoechst nuclei count, 48 h.
Experiment [2] is described as follows: MELAS cybrid and Rieske KO viability enhancers – cell-based, MELAS cybrids, Rieske KO mouse fibroblasts, CellTiter-Glo, primary screen (AID 1508586).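 Further: z relative to plate mean and SD of compound and empty wells.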 Conditions: low glucose.
[3] abbreviates: stronger effect = lower value, cell number ratio, induced over uninduced.
Where [4] appears, read: measured here: relative caspase fold change +Dox/-Dox.
The mark [5] stands for this setting: measured here: total cells with miR-34 induction, stronger effect = lower value.
The mark [6] stands for this setting: measured here: total cells without miR-34 induction.
Setting [7] is: MELAS cybrid survival, CellTiter-Glo 48 h, stronger effect = higher value.
Setting [8] is: Rieske KO mouse fibroblast survival, CellTiter-Glo 72 h.

Each structure is given as a SMILES string. Calls of active or inactive are those of the source.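 How the source made its calls, unless noted: active means mean z-score across replicates of 1.96 or higher in either the MELAS or the Rieske mutant cell line; inactive means the rest.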
Further: test concentration not given here.

Regarding `Nc1nc(CC(=O)Nc2ccc(CCNCC(O)c3ccccc3)cc2)cs1` (stereo not drawn), the fold change in experiment [1] (setting [3]) is 0.898 (inactive); in experiment [1] (setting [4]), 1.03. Moreover, the values for the cell count in experiment [1] (setting [5]) and in experiment [1] (setting [6]) were 8660 and 9650, respectively. In addition, the results for the z-score in experiment [2] (setting [7]) and in experiment [2] (setting [8]) were -0.0817 (inactive) and -0.148, respectively.
Turning to `O=C(O[C@H]1CN2CCC1CC2)N1CCc2ccccc2C1c1ccccc1` (stereo partly drawn), the fold change in experiment [1] (setting [3]) is 0.932 (inactive); in experiment [1] (setting [4]), 0.636. The cell count in experiment [1] (setting [5]) was determined as 6880; in experiment [1] (setting [6]), 7380. Also, the z-score in experiment [2] (setting [7]) is -0.171 (inactive); in experiment [2] (setting [8]), 0.000903.
As to `O=C(C=Cn1cnc(-c2cc(C(F)(F)F)cc(C(F)(F)F)c2)n1)NNc1cnccn1`, the figures for the fold change in experiment [1] (setting [3]) and in experiment [1] (setting [4]) were 1.07 (inactive) and 0.543, respectively. The values for the cell count in experiment [1] (setting [5]) and in experiment [1] (setting [6]) were 2320 and 2170, respectively. For the same compound, the z-score in experiment [2] (setting [7]) was -0.213 (inactive); in experiment [2] (setting [8]), -7.28.
`CC(C)CC(NC(=O)CNC(=O)c1cc(Cl)ccc1Cl)B(O)O` (stereo not drawn): the figures for the fold change in experiment [1] (setting [3]) and in experiment [1] (setting [4]) were 0.948 (inactive) and 1.44, respectively. The cell count in experiment [1] (setting [5]) is 1800; in experiment [1] (setting [6]), 1900. The figures for the z-score in experiment [2] (setting [7]) and in experiment [2] (setting [8]) were -0.0464 (inactive) and -3.37, respectively.
As to `CN(C)C(CCOc1cccc2ccccc12)c1ccccc1` (stereo not drawn), the fold change is 0.873 (inactive) in experiment [1] (setting [3]) and 1.7 in experiment [1] (setting [4]). The results for the cell count in experiment [1] (setting [5]) and in experiment [1] (setting [6]) were 6850 and 7850, respectively. The results for the z-score in experiment [2] (setting [7]) and in experiment [2] (setting [8]) were -0.416 (inactive) and 0.392, respectively.
As to `CC#C[C@@]1(O)CC[C@H]2[C@@H]3CCC4=CC(=O)CCC4=C3C(c3ccc(N(C)C)cc3)C[C@@]21C` (stereo partly drawn), the fold change is 0.891 (inactive) in experiment [1] (setting [3]) and 1.53 in experiment [1] (setting [4]). The cell count amounted to 6640 in experiment [1] (setting [5]) and 7460 in experiment [1] (setting [6]). Further, the z-score was -0.469 (inactive) in experiment [2] (setting [7]) and 0.644 in experiment [2] (setting [8]).
As for `CC1OC(OCC2OC(Oc3c(-c4ccc(OCCO)c(OCCO)c4)oc4cc(OCCO)cc(O)c4c3=O)C(O)C(O)C2O)C(O)C(O)C1O` (stereo not drawn), the fold change was 0.984 (inactive) in experiment [1] (setting [3]) and 0.465 in experiment [1] (setting [4]). Besides, the results for the cell count in experiment [1] (setting [5]) and in experiment [1] (setting [6]) were 7700 and 7830, respectively. The z-score was -0.513 (inactive) in experiment [2] (setting [7]) and -0.15 in experiment [2] (setting [8]).
Take `O=C(O)C1OC(Oc2cc3oc(-c4ccccc4)cc(=O)c3c(O)c2O)C(O)C(O)C1O` (stereo not drawn): the fold change in experiment [1] (setting [3]) was 0.916 (inactive); in experiment [1] (setting [4]), 1.12. Moreover, the values for the cell count in experiment [1] (setting [5]) and in experiment [1] (setting [6]) were 7800 and 8520, respectively. Moreover, the z-score in experiment [2] (setting [7]) is -0.174 (inactive); in experiment [2] (setting [8]) it was 0.279.
Regarding `CCN1CCN(C(=O)NC(C(=O)NC2C(=O)N3C2SC(C)(C)C3C(=O)O)c2ccccc2)C(=O)C1=O` (stereo not drawn), the fold change in experiment [1] (setting [3]) was 0.885 (inactive); in experiment [1] (setting [4]), 1.67. Further, the cell count was found to be 8860 in experiment [1] (setting [5]) and 10000 in experiment [1] (setting [6]). Moreover, the z-score is -0.177 (inactive) in experiment [2] (setting [7]) and -0.164 in experiment [2] (setting [8]).
On to `CCC(C)(C)C(=O)OC1CC(C)C=C2C=CC(C)C(CC[C@@H]3CC(O)CC(=O)O3)[C@H]21` (stereo partly drawn), for which the fold change is 1.33 (inactive) in experiment [1] (setting [3]) and 0.766 in experiment [1] (setting [4]). The figures for the cell count in experiment [1] (setting [5]) and in experiment [1] (setting [6]) were 2960 and 2220, respectively. Also, the values for the z-score in experiment [2] (setting [7]) and in experiment [2] (setting [8]) were 1.26 (inactive) and -1.5, respectively.
In the case of `O=C(O)C1=COC(OC2OC(CO)C(O)C(O)C2O)[C@@H]2C(CO)=CC[C@H]12` (stereo partly drawn), the fold change was 0.954 (inactive) in experiment [1] (setting [3]) and 1.02 in experiment [1] (setting [4]). Besides, the results for the cell count in experiment [1] (setting [5]) and in experiment [1] (setting [6]) were 9820 and 10300, respectively. Also, the z-score in experiment [2] (setting [7]) is -0.392 (inactive); in experiment [2] (setting [8]), 0.447.
Take `Cc1ccccc1CN1C2=NCCN2C(=O)C2=C1CCN(Cc1ccccc1)C2`: the fold change in experiment [1] (setting [3]) was 0.955 (inactive); in experiment [1] (setting [4]), 0.31. For the same compound, the cell count in experiment [1] (setting [5]) turned out to be 8710; in experiment [1] (setting [6]), 9120. The z-score in experiment [2] (setting [7]) was -0.516 (inactive); in experiment [2] (setting [8]), 0.0586.
For `Nc1nc2c(ncn2C2OC(CO)C(O)C2O)c(=O)[nH]1` (stereo not drawn), the results for the fold change in experiment [1] (setting [3]) and in experiment [1] (setting [4]) were 0.891 (inactive) and 0.755, respectively. Moreover, the cell count in experiment [1] (setting [5]) is 8140; in experiment [1] (setting [6]), 9140. Moreover, the z-score in experiment [2] (setting [7]) is -0.357 (inactive); in experiment [2] (setting [8]), -0.0165.
Consider `C[C@@]12CC[C@H]3c4ccc(O)cc4CC(CCCCCCCCCS(=O)CCCC(F)(F)C(F)(F)F)[C@H]3[C@@H]1CCC2O` (stereo partly drawn), for which the fold change in experiment [1] (setting [3]) was 0.975 (inactive); in experiment [1] (setting [4]) it was 0.957. Further, the cell count in experiment [1] (setting [5]) amounted to 4560; in experiment [1] (setting [6]), 4680. The z-score in experiment [2] (setting [7]) was -0.569 (inactive); in experiment [2] (setting [8]), 0.522.
As to `CCC1C(=O)N(C)c2cnc(Nc3ccc(C(=O)NC4CCC(N5CCN(CC6CC6)CC5)CC4)cc3OC)nc2N1C(C)C` (stereo not drawn), the results for the fold change in experiment [1] (setting [3]) and in experiment [1] (setting [4]) were 1.2 (inactive) and 0.875, respectively. The figures for the cell count in experiment [1] (setting [5]) and in experiment [1] (setting [6]) were 1460 and 1210, respectively. The z-score is 6.19 (active) in experiment [2] (setting [7]) and -4.08 in experiment [2] (setting [8]).
As to `CNC1C(O)C(NC)[C@H]2O[C@@]3(O)C(=O)CC(C)O[C@H]3O[C@@H]2C1O` (stereo partly drawn), the fold change in experiment [1] (setting [3]) is 1.01 (inactive); in experiment [1] (setting [4]), 0.997. The cell count was determined as 9590 in experiment [1] (setting [5]) and 9460 in experiment [1] (setting [6]). Besides, the results for the z-score in experiment [2] (setting [7]) and in experiment [2] (setting [8]) were -0.277 (inactive) and 0.762, respectively.
As for `CC(=O)SC1CC2=CC(=O)CC[C@]2(C)[C@@H]2CC[C@@]3(C)[C@@H](CC[C@]34CCC(=O)O4)[C@H]12` (stereo partly drawn), the figures for the fold change in experiment [1] (setting [3]) and in experiment [1] (setting [4]) were 0.898 (inactive) and 0.8, respectively. Further, the cell count in experiment [1] (setting [5]) was found to be 7310; in experiment [1] (setting [6]), 8140. The z-score in experiment [2] (setting [7]) is -0.198 (inactive); in experiment [2] (setting [8]), -0.323.
Regarding `CC(C)c1cc(-c2ccc(F)c3ccccc23)nc(N)n1`, the values for the fold change in experiment [1] (setting [3]) and in experiment [1] (setting [4]) were 0.949 (inactive) and 0.444, respectively. The results for the cell count in experiment [1] (setting [5]) and in experiment [1] (setting [6]) were 7570 and 7980, respectively. For the same compound, the values for the z-score in experiment [2] (setting [7]) and in experiment [2] (setting [8]) were -0.214 (inactive) and 0.0729, respectively.
On to `CC(C)c1ccc(NC(=O)Cn2cnc3c2c(=O)n(C)c(=O)n3C)cc1`, for which the fold change in experiment [1] (setting [3]) is 0.933 (inactive); in experiment [1] (setting [4]) it was 1.42. The cell count in experiment [1] (setting [5]) came out at 7540; in experiment [1] (setting [6]), 8090. The z-score is 0.298 (inactive) in experiment [2] (setting [7]) and -0.444 in experiment [2] (setting [8]).
In the case of `NC(Cc1c[nH]c2ccc(O)cc12)C(=O)O` (stereo not drawn), the results for the fold change in experiment [1] (setting [3]) and in experiment [1] (setting [4]) were 0.876 (inactive) and 0.739, respectively. Further, the cell count in experiment [1] (setting [5]) was found to be 8790; in experiment [1] (setting [6]) it was 10000. Besides, the results for the z-score in experiment [2] (setting [7]) and in experiment [2] (setting [8]) were -0.256 (inactive) and 0.553, respectively.
`COc1cc(C=CC(=O)O)ccc1O`: the fold change is 0.929 (inactive) in experiment [1] (setting [3]) and 0.764 in experiment [1] (setting [4]). For the same compound, the cell count turned out to be 7790 in experiment [1] (setting [5]) and 8380 in experiment [1] (setting [6]). For the same compound, the z-score in experiment [2] (setting [7]) is -0.291 (inactive); in experiment [2] (setting [8]), -1.2.
Turning to `N#Cc1c(Oc2ccc(F)c(NC(=O)Cc3cccc(C(F)(F)F)c3)c2)ccc2nc(NC(=O)C3CC3)sc12`, the fold change in experiment [1] (setting [3]) was 1.2 (inactive); in experiment [1] (setting [4]), 0.284. Moreover, the cell count in experiment [1] (setting [5]) amounted to 2200; in experiment [1] (setting [6]), 1840. For the same compound, the z-score in experiment [2] (setting [7]) was -0.453 (inactive); in experiment [2] (setting [8]), 0.158.
On to `CCC1OC(=O)CC(O)C(C)C(O[C@H]2OC(C)C(O[C@H]3C[C@@](C)(O)C(O)C(C)O3)C(N(C)C)C2O)C(CC=O)CC(C)C(=O)C=CC(C)=CC1COC1OC(C)C(O)C(OC)C1OC` (stereo partly drawn), for which the values for the fold change in experiment [1] (setting [3]) and in experiment [1] (setting [4]) were 0.9 (inactive) and 0.768, respectively. Moreover, the cell count in experiment [1] (setting [5]) was determined as 8760; in experiment [1] (setting [6]), 9740. Further, the results for the z-score in experiment [2] (setting [7]) and in experiment [2] (setting [8]) were -0.254 (inactive) and -0.134, respectively.
